Compounds with a hit are over-represented: about 0.24% of the library has one in this group of screens.
Caspase-7 inhib: blocks human caspase-7 allosterically or competitively; P55210; recombinant caspase-7, Ac-DEVD-AFC fluorescence rate; Potency, µM (series often up to 57.5 µM), usual class: inhibitors; actives 0.02% (n = 75,000); active = well fitted inhibition curve with a large enough effect in the main read-out, with a control signal flat, not every such curve was filed as active; inconclusive = small, poorly fitted or top-dose-only effect, or a change in a side signal
Casp1 inh: caspase-1 (human) inhibition, allosteric or competitive; P29466; Caspase-1 enzyme, Ac-WEHD-AFC fluorogenic rate; Potency, µM (titrated, usually from 57.5 µM), usual class: inhibitors; actives 0.03% (n = 75,000); AID 900
HBB splice mod: modulators of hemoglobin beta chain splicing | HBB splicing reporter cell assay, activation; EGFP reporter with mutant IVS2-654 intron; response scale: normalised to 500 nM splice-correcting PNA | Potency, µM (top dose mostly 46.1 µM), actives largely listed as activators | actives 0.06% (n = 65,000) | AID 925
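Compounds were applied for 2 days to HeLa EGFP-654 cells, 500/well in Optimem with 2% FCS. The reporter's EGFP is disrupted by mis-splicing of beta-globin intron IVS2-654. Readout: summed well GFP fluorescence from 488 nm laser scanning; reference was 500 nM antisense […] 654 PNA.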
UbGFP stabilizer: inhibits proteasome, raising ubiquitin-GFP reporter fluorescence; 67,000 tested, under 10 active; Potency, µM (doses to about 45.9 µM), most hits filed as activators; Ubiquitin-GFP reporter cells, proteasome inhibition, GFP fluorescence; response scale: untreated = 0%, 10 µM MG-132 = 100%; active = well fitted activation curve with a large enough effect, not every such curve was filed as active; inconclusive = small, poorly fitted or top-dose-only effect, or another doubt; inactive = no such curve, though single readings can be large or run the other way
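Proteasome block read as GFP accumulation: ubiquitin(G76V)-GFP U2OS cells exposed to compound (2.9 nM–46 uM) for 4 hr at 37 C. Normalization used untreated cells as 0% and 10 uM MG-132 as 100%; concentration-response curves fitted.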
USP2a inhib: inhibitors of human ubiquitin-specific protease USP2a; O75604; USP2a enzymatic assay, qHTS inhibition; Potency, µM (titrated, usually from 38.3 µM), actives largely listed as inhibitors; actives 0.1% (n = 60,000); AID 927; note: nearly all actives have a fitted effect of over 60% in size
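Coupled readout: USP2-cleaved Ub-PLA2 (20nM final) turns over NBD C6-HPC (20uM final), Ex 460nm/Em 535nm after 2.5 h, time-zero read flagging artifacts. Enzyme (20nM final, pH 8.0 Tris) given 30 min RT with compound first; NEM defines full inhibition.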
GFP derepression: epigenetic modulators derepressing GFP locus in mouse cells | mouse C127i GFP locus derepression, cytometry, 30 h | Potency, µM (highest dose often 46.1 µM) | actives 0.09% (n = 68,000) | AID 597
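Murine C127i mammary cells carrying a silenced, stably integrated CMV-driven GFP reporter were treated with compound for 30 hours at 37 C. After PBS washes, GFP-positive cells were counted by laser-scanning microplate cytometry.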
Of the large screens only hits and unclear results are named; the others gave an inactive call. Unless noted, calls come from the whole dose curve; as a rule, active = well fitted curve in the direction sought with a large enough effect; inconclusive = small, poorly fitted or top-dose-only effect, or another doubt; inactive = no such curve, though single readings can be large; an effect the other way counts as inactive or inconclusive.

CN1C[C@@H](CNC(=O)OCc2ccccc2)C[C@H]2c3cccc4c3c(cn4C)C[C@@H]21	none (no result: Caspase-7 inhib, Casp1 inh, USP2a inhib)
CC(=O)[C@@H]1CC[C@@H]2[C@H]3CC[C@H]4C[C@@H](O)CC[C@]4(C)[C@@H]3C(=O)C[C@]21C	none (no result: Caspase-7 inhib, Casp1 inh, USP2a inhib)
O=C(O)[C@@H]1[C@H](C(=O)O)[C@]2(Cl)C(Cl)=C(Cl)[C@@]1(Cl)C2(Cl)Cl	GFP derepression 3.2µM (no result: USP2a inhib)
O=C(O)CN1CCN(CC(=O)O)CC(=O)[O][Hg][O]C(=O)C1	none (no result: USP2a inhib)
O=C1CN=C(c2cccs2)c2c(sc3c2CCCC3)N1	USP2a inhib 6.3µM (no result: HBB splice mod)
Oc1ccc2c3c1O[C@@H]1c4[nH]c5c(c4C[C@@]4(O)[C@@H](C2)N(CC2CC2)CC[C@]314)C[C@]1(O)[C@@H]2Cc3ccc(O)c4c3[C@@]1(CCN2CC1CC1)[C@H]5O4	USP2a inhib inconclusive
O=S1OCC2C(CO1)C1(Cl)C(Cl)=C(Cl)C2(Cl)C1(Cl)Cl (centres undefined)	none (no result: UbGFP stabilizer, GFP derepression)
NC(=O)CI	USP2a inhib 25µM
N[C@@H](Cc1cc(O)c(O)cc1O)C(=O)O	Caspase-7 inhib inconclusive, Casp1 inh inconclusive, USP2a inhib 6.3µM
CCn1nc(-c2cccs2)nc2c(=O)n(C)c(=O)nc1-2	Caspase-7 inhib inconclusive, Casp1 inh 0.79µM
O=C1C=CC(=O)c2c(O)cccc21	Caspase-7 inhib inconclusive, Casp1 inh 20µM, USP2a inhib 13µM (no result: HBB splice mod, UbGFP stabilizer, GFP derepression)
CN(N=O)c1ccc(O)c(O)c1	USP2a inhib 13µM
CC[C@@H]1CN2CCc3cc(OC)c(OC)cc3[C@H]2C[C@@H]1C[C@@H]1NCCc2cc(OC)c(OC)cc21	none
CCCCCCCCCCCCCC(=O)O[C@H]1[C@@H](C)[C@@]2(O)[C@@H](C=C(CO)C[C@]3(O)C(=O)C(C)=C[C@@H]23)C2C(C)(C)[C@]21OC(C)=O (some centres undefined)	none
